Screening results (PubChem)
In the library only some 9.9% were active in any assay of this set; here they are far more common.
SW480 rereplic = DNA re-replication induction in SW480 cells; hit rate 1.8% among 340,000; SW480 DNA re-replication, Hoechst DNA content imaging, 48 h; Potency, µM (doses to about 46.1 µM), inactives show top-dose re-replication activation, actives largely listed as activators; further: potency means the concentration at half of the fitted maximal effect; % of control where 0% means no effect; nearly all actives have a fitted effect of over 55% in size
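DNA re-replication was detected as more nuclei of elevated Hoechst intensity after 48 hr exposure to compound (23 nL pinned per well of 250 cells).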
IL-1B inflam inh = inflammasome signaling inhibition, IL-1 beta readout. THP-1 LPS/ATP IL-1B secretion, AlphaLISA, 16 h; stronger effect = lower value. activity change, % at 57.5 µM. hit rate 4.7% among 360,000. AID 743279; in the data active means activity change below about -50%; inconclusive means mostly about -30% to -49%; further: on the % scale 0 is the no-effect control and ±100 the full control effect
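THP-1 cells pretreated 1 hr with compounds (up to 57.5 uM final), then stimulated with LPS (250 ng/mL final) plus ATP (1.25 mM final); secreted IL-1B measured by AlphaLISA after 16 hr, decreased signal indicating inhibition.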
KB-V1 MDR tox = KB-V1 MDR subline cytotoxicity; KB-V1 MDR cells viability, CellTiter-Glo, 72 h; Potency, µM (titrated, usually from 46.1 µM), most hits filed as cytotoxic; hit rate 3.4% among 400,000; AID 1347076; further: potency means the concentration at half of the fitted maximal effect; on the % scale 0 is the no-effect control and ±100 the full control effect; nearly all actives have a fitted effect of over 60% in size
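Compound-treated KB-V1 multidrug-resistant cells, 72 h, 37 degrees C; viability by CellTiter-Glo. Fitted qHTS curves give the values.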
MCF10A rerep = induces DNA re-replication in MCF 10a normal breast cells | MCF 10A DNA re-replication, Hoechst nuclear intensity, 48 h | Potency, µM (highest dose often 46.1 µM), without a hit: top-dose activity, positive = re-replication, hits mostly activators | hit rate 2.9% among 350,000; further: potency means the concentration at half of the fitted maximal effect; % of control where 0% means no effect; nearly all actives have a fitted effect of over 50% in size
KB-3-1 tox = kills parental KB-3-1 adenocarcinoma cells | KB-3-1 viability, CellTiter-Glo ATP luminescence, 72 h | Potency, µM (doses to about 46.1 µM), hits mostly cytotoxic | hit rate 1.4% among 400,000; further: potency means the concentration at half of the fitted maximal effect; on the % scale 0 is the no-effect control and ±100 the full control effect; nearly all actives have a fitted effect of over 60% in size
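Parental KB-3-1 adenocarcinoma cells in phenol-red-free DMEM with 10% FBS were pin-treated with compounds at several concentrations, incubated 72 h at 37 °C, and viability read by CellTiter-Glo luminescence; concentration-effect curves were fitted after normalization.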
* hit, by the source's call; i = inactive; ? = inconclusive; . = not tested or not shown. Unless noted, the call rests on the fitted dose curve; in most records, active means well fitted curve in the direction sought with a large enough effect; inconclusive means small, poorly fitted or top-dose-only effect, or another doubt; inactive means no such curve, though single readings can be large; an effect the other way counts as inactive or inconclusive.

SMILES	SW480 rereplic	IL-1B inflam inh	KB-V1 MDR tox	MCF10A rerep	KB-3-1 tox
COc1cccc(C(=O)c2c(-c3ccccc3)ncc3cc(OC)c(OC)cc23)c1	10.6%	?	i	7.7%	i
CC(OC(=O)/C=C/c1ccco1)C(=O)Nc1cccc([N+](=O)[O-])c1 (stereo unspecified)	?	17.7	18.4µM*	5.7%	?
CC1=C(C(=O)Nc2cc(Cl)ccc2C)C(c2ccccc2F)n2ncnc2N1 (stereo unspecified)	.	.	18.4µM*	.	i
CCOC(=O)N1CCC(N(C(=O)Nc2cccc(OC)c2)C(C)CC)CC1 (stereo unspecified)	-4.2%	16.1	18.4µM*	-10.1%	i
CC(=O)c1ccc(N2CCN(C(=O)c3cc4c(s3)-c3ccccc3OC4)CC2)cc1	.	.	16.4µM*	.	i
COc1ccc(C(C#N)=C2C=CC(=NO)C=C2)cc1	?	-100.9*	?	23.1µM*	?
Cc1c(C(=O)O)sc2nc(/C=C/c3cccc(O)c3)[nH]c(=O)c12	?	22.0	i	7.31µM*	i
O=C1NC[C@H](Cc2ccccc2)N(C[C@H]2CCCN2C[C@H](Cc2ccccc2)N2C[C@H](Cc3ccc(O)cc3)N(CCc3ccccc3)C(=O)C2=O)C1=O	?	-52.4*	i	?	i
COc1ccccc1/C=C/C(=O)Nc1cccnc1Cl	-42.5%	-54.9*	i	7.5%	i
Cc1ccccc1OCc1ccc(-c2nc(C#N)c(N3CCN(c4cccc(Cl)c4)CC3)o2)o1	.	.	i	.	i
COc1ccc(N2CCN(C(=O)CN=C3NS(=O)(=O)C(c4ccc(C)cc4)=C3C)CC2)cc1	-5.1%	-1.7	3.66µM*	-2.1%	i
Cc1cccn2c(=O)c3cc(C(=O)NC4CCCC4)c(=N)n(C4CCCCC4)c3nc12	3.26µM*	20.7	i	25.5%	i
COc1ccc(N=Nc2c(N)n[nH]c2N)cc1	-2.5%	-52.8*	i	3.8%	i
COc1ccc(/C=C2\SC(=S)N(C(C)C(=O)NC3C=CS(=O)(=O)C3)C2=O)cc1 (stereo unspecified)	?	-61.1*	i	?	i
CCN(CC)CC#CCOC(=O)[C@@](O)(c1ccccc1)C1CCCCC1	-0.3%	.	.	17.6%	.
COc1ccc(CCNC(=O)CCc2c(C)nc3nc(C)nn3c2C)cc1OC	.	.	i	.	i
COc1ccc(C(C)(NC(C)=O)c2nc(-c3cccc(F)c3)cs2)cc1 (stereo unspecified)	.	-17.4	i	.	i
CC(C)(C)c1ccccc1OCCOCCN1CCCCCC1	?	-61.6*	?	15.2%	i
Cc1ccc(CO)cc1Nc1ncnc2onc(-c3ccc(F)cc3)c12	.	.	i	.	i
O=C(Nc1cccc(F)c1)Nc1ccc2c(c1)OCO2	?	-66.8*	i	0.8%	?
O=S(=O)(c1ccccc1)N1CCN(c2cccc(Cl)c2)CC1	-0.9%	-16.0	i	-5.2%	i
CCOC(=O)c1c(Nc2cccc(C)c2)nnc(-c2ccccc2)c1-c1ccccc1	.	.	?	.	16.4µM*
Cc1cccc2cc(C#N)c(NCCCn3ccnc3)nc12	?	-25.6	14.6µM*	?	i
CN(C)S(=O)(=O)c1cccc(-c2nnc(-c3ccccc3)o2)c1	0.6%	4.2	23.1µM*	17.4%	i
O=C1OCCN1C(=O)[C@H]1[C@H](c2ccccc2)C(c2ccccc2)=NN1c1ccccc1	-4.7%	-7.2	i	20.6µM*	i
SMILES	SW480 rereplic	IL-1B inflam inh	KB-V1 MDR tox	MCF10A rerep	KB-3-1 tox
CCN(CC)CCCN(Cc1cc2ccc(C)c(C)c2[nH]c1=O)C(=O)NC1CCCCC1	13.7%	-51.6*	i	-24.2%	i
Cc1cccc(-n2c(Cc3cc(=O)[nH]c(=O)[nH]3)nnc2SCC(=O)N2CCc3ccccc32)c1	-8.7%	10.4	i	-6.9%	i
CCOc1cc(N2CCOCC2)c(OCC)cc1NS(=O)(=O)c1ccc(Cl)s1	18.4µM*	36.9	5.17µM*	6.31µM*	6.51µM*
CN1CCN(NC(=O)c2cc(Br)ccc2Cl)CC1	-3.1%	-11.5	i	-0.9%	i
CN(C)NC(=S)Nc1cccc(C(F)(F)F)c1	15.6%	.	i	-7.9%	i
Cc1cccc(C)c1NC(=O)C(Cl)=C(Cl)Cl	?	-58.8*	?	23.7%	18.4µM*
Cc1ccc(NC(=O)COC(=O)c2c(C)nn(-c3ccccc3)c2C)cc1	10.5%	-19.0	i	-1.3%	i
O=c1c(C(c2ccc(Br)cc2)c2c(O)nc3n(c2=O)CCCS3)c(O)nc2n1CCCS2	-8.5%	19.9	i	-1.7%	?
Cc1ccc(C)c(NS(=O)(=O)c2ccc(OCC(=O)N3CCCC3)cc2)c1	-6.0%	-6.3	20.6µM*	22.9%	i
Cc1ccc(N=C2NC(=O)/C(=C\c3ccsc3)S2)c(C)c1	2.9%	0.3	18.4µM*	18.4µM*	i
CCOC(=O)c1sc2nc(CC(=O)OC)nc(NCCN3CCOCC3)c2c1C	-8.0%	5.7	3.66µM*	3.1%	?
Cc1cccc(C(=O)Nc2ccccc2SCc2cc(=O)c3cccc(C)c3[nH]2)c1	.	.	i	.	i
C#CCOCCOCCOCCNc1nc(N2CCOCC2)nc(N2CCN(C(=O)CCCCCCCCCCNC(=O)[C@@H]([C@H](C)O)n3cc(C)nn3)CC2)n1	5.1%	0.0	i	-9.6%	i
COc1cc(/C=N/Nc2nc3ccccc3[nH]2)cc(OC)c1O	15.3%	-99.0*	i	?	i
CCOC(=O)N1CCN(c2ccc(S(=O)(=O)N3CCC(C)CC3)cc2[N+](=O)[O-])CC1	-1.7%	20.0	i	10.3%	?
COc1ccc(N2CCN(C(=O)c3ccc(SC)cc3OC)CC2)cc1	8.5%	-0.1	?	-1.0%	i
CCN(CC)CCCNC(=S)N1CCN(c2nc(-c3ccccc3)cs2)CC1	?	-50.1*	i	?	i
Cc1cc(C(=O)COC(=O)CC2Sc3ccccc3NC2=O)c(C)n1-c1cccc(C(F)(F)F)c1 (stereo unspecified)	3.7%	26.9	?	-2.2%	i
